Among all 200,000 compounds or so, about 5,100 (2.5%) were called active. This is one part of a sample in which actives are shown more often than they occur.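 Rule for the calls: active = activation above the screen-wide mean activation plus 3 SD (cut at about 130% in these data); inactive = the rest.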
test: STAT1 signaling activators, primary screen, cell-based, HTS, luciferase reporter (AID 932); conditions: NIH 3T3 STAT1-luciferase reporter, IFN-gamma, luminescence; at 5.5 µM; active compounds read high; 100% = IFN-gamma alone, no compound;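 note: raw ratio to IFN-gamma control signal so 100% means no change and 0% no light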

Activation (% of control), inactive:
COc1ccc(/C=N/NC(=O)c2cccc(C(F)(F)F)c2)cc1 105%, Cc1ccc(NC(=O)O/N=C/c2cccc([N+](=O)[O-])c2)cc1 113%, Cc1ccc(C(=O)OCc2nc(N)nc(Nc3ccccc3C)n2)cc1 96.8%, NC(=O)N1CCc2ccccc21 98.2%, O=C(c1ccc2c(c1)N(Cc1ccc(F)cc1)C(=O)c1ccccc1S2(=O)=O)N1CCN(c2ccccn2)CC1 97.5%, S=C(Nc1ccc(Br)cc1Cl)NC1CCN(Cc2ccccc2)CC1 100%, Cc1ccc(COc2ccc(C(=O)NN)cc2)cc1 116%, CC(=O)Nc1ccc(OCC(=O)NCc2ccc(C)cc2)cc1 95.8%, O=S(=O)(NCCc1ccc(F)cc1)c1cccc2cccnc12 102%, COc1cccc(CNC(=O)CCN2C(=S)NC(C)(C)CC2C)c1 (centres undefined) 100%, Cc1cc(C)nc(NNC2=CC(=O)CC(C)(C)C2)n1 115%, CC(C)(C)n1nc2c(c1NC(=O)c1cc3ccccc3o1)CSC2 97.4%, CC(=O)NS(=O)(=O)c1ccc(NC(=O)C2C3C=CC(C3)C2C(=O)O)cc1 (centres undefined) 99.5%, O=C(CSc1cccc[n+]1[O-])NCCCc1ccccc1 91.9%, N#Cc1cccc(Nc2c3c(nc4ccccc24)CCCC3)c1 85.5%, COc1cc(OC)c(C(=O)OCC(=O)N2CC(=O)Nc3ccccc32)cc1OC 97%, Nc1ccc(C(=O)NCc2ccccc2)cc1 100%, COc1ccc(S(=O)(=O)N2CCCCCC2)cc1C(=O)OCC(=O)Nc1cc(C)on1 97%, O=C(Nc1ccc2c(c1)OCCO2)c1ccc(Cl)c(S(=O)(=O)N2CCCCC2)c1 96.8%, Cc1cccc(-n2c(C)cc(/C=N/NC(N)=S)c2C)c1 110%, CCN(CCn1cccn1)C(=O)CC1C(=O)NCCN1Cc1cccc(OC)c1OC (centres undefined) 96.3%, C/C(=N/Nc1ccc(Cl)cc1)c1cnnc(-c2ccccc2)n1 99.5%, COc1cc(/C=C2/C(=O)ON=C2C)ccc1OCc1cccc(F)c1 128%, Cc1nn(C)c(C)c1Sc1ccccc1N 99.2%, C=CCNC(=O)/C=C/c1ccc(C(C)C)cc1 120%, CCOC(=O)NC(=O)C(=CNc1cccc(OC)c1)C(=O)NC(=O)OCC 93.9%, O=c1cc(CO)oc(C(Nc2cccc(C(F)(F)F)c2)c2ccccn2)c1O (centres undefined) 99.4%, Cc1ccc2sc(NNC(=O)c3ccc4c(c3)OCCO4)nc2c1C 104%, S=C(NCCc1ccccc1)N1CCCCC1 122%, CCN(CC)c1ccc(C(=O)c2cnc(/N=C/N(C)C)s2)cc1 118%, CCNC(=O)CC1C(=O)N(c2ccc(OC)cc2)C(=S)N1CCc1ccncc1 (centres undefined) 105%, Cc1ccc(C(=O)Nc2cccc3ncccc23)cc1[N+](=O)[O-] 106%, COc1ccc(C(=O)NC2CCN(C(=S)Nc3ccccc3)CC2)cc1 88.7%, COc1cc(NC(=O)c2cccs2)ccc1NC(=O)c1ccccc1Cl 109%, Cc1cc(C)c(C#N)c(N2CCC(C(N)=O)CC2)n1 98.4%, O=C(Nc1cccc(O)c1)c1ccc(C(=O)c2ccccc2)o1 113%, COc1ccc(C(=O)COC(=O)c2ccc3ccccc3n2)cc1 103%, C/C(=N\NS(=O)(=O)c1ccc(Br)cc1)c1cccs1 95.4%, Cc1cccc(C)c1NC(=O)C1CCCN1C(=O)OC(C)(C)C (centres undefined) 104%, COc1ccc2ccccc2c1CNc1nnnn1C 99.2%, Cc1ccc(C)c(NC(=O)CCC(=O)NNC(=O)c2cccs2)c1 101%, N#CCSc1nc2ccc(N3CCOCC3)cc2c(=O)n1CCc1ccccc1 102%, O=C(NCc1ccccc1)C1=C[C@@H](c2ccc(C(F)(F)F)cc2)C[C@@H](OCc2ccc(CO)cc2)O1 106%, O=C(/C=C\NCC(=O)c1ccccc1)c1ccccc1 104%, O=C(Nc1ccccc1)c1ccc2nsnc2c1 113%, N#C/C(=C/c1cccc([N+](=O)[O-])c1)c1nnc2n1CCCCC2 100%, Cc1ccc(C(=O)COc2cccc(NC(=O)c3ccco3)c2)cc1 93.6%, COc1cc(NC(=O)c2ccc3c(c2)OCO3)ccc1NC(=O)c1cccs1 101%, CC(=O)c1cc(C#N)c(N2CCCCC2)nc1C 95.1%, C/C(=N\NC(=O)c1cccc(N2CCCC2=O)c1)c1ccc(N)cc1 113%, O=C(CN1CCCCC1)Nc1ccccc1Cl 103%, N#Cc1c(NC(=O)CCCl)sc2c1CCCCC2 101%, CCSc1nc(C)c(CCOc2cccc(C)c2)c(=O)[nH]1 102%

Activation (% of control), active:
Brc1ccc2nc(N3CCCC3)sc2c1 134%, C=CCNc1cnn(-c2ccc(C)cc2)c(=O)c1Cl 134%, COc1ccc(-c2noc(-c3cccc(OC)c3OC)n2)cc1OC 144%, Cc1ccc(-n2c(C)cc(/C=C(\C#N)C(=O)NCC3CCCO3)c2C)cc1 (centres undefined) 140%, N/C(=N\OC(=O)c1ccc2c(c1)OCO2)c1ccc(Br)cc1 144%, CCS(=O)(=O)n1nc(-c2ccccc2)nc1SCc1ccccc1 130%, COc1ccc(CS(=O)/C(Cl)=C(/Cl)C(=O)Nc2ccc(OC)nc2)cc1 (centres undefined) 279%, COc1ccc(NC(=S)N2N=CCC2c2ccccc2)cc1 (centres undefined) 135%, O=c1c(-c2ccccc2)coc2cc(O)ccc12 137%, CN1C(=O)/C(=C/C=C2\SCCN2C)OC1=S 158%, O=C1c2ccccc2NC(c2ccc(-c3cccc(Cl)c3)o2)N1O (centres undefined) 132%
